High-throughput results (PubChem)
nsP2pro primary: inhibitors of chikungunya virus nsP2 protease; AID 1964107; hit rate 1.1% among 31,000; Q8JUX6; FRET peptide cleavage, nsP2pro, fluorescence 1 h; Potency, µM (titrated, usually from 24.9 µM), inactives show top-dose activity change, negative = inhibition, usual class: inhibitors; note: nearly all actives have a fitted effect of over 60% in size
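Purified recombinant nsP2pro (150 nM final) in 10 mM Tris-HCl pH 8.0 with 0.01% Tween 20 was preincubated 15 min at room temperature with compound (7 concentrations, up to 25 uM). FRET peptide 2 substrate (2.5 uM final) was then added; fluorescence was read after 1 h.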
CHIKV nsP2 cell: inhibits CHIKV nsP2 protease in cells | shares compounds with nsP2pro primary | Potency, µM (highest dose often 51.1 µM), inactives show top-dose activity change, negative = inhibition, most hits filed as inhibitors | hit rate 10% among 450 | cell-based CHIKV nsP2 protease reporter assay | AID 1964100; note: nearly all actives have a fitted effect of over 70% in size
Target sequence (Q8JUX6 220-798 limits assumed): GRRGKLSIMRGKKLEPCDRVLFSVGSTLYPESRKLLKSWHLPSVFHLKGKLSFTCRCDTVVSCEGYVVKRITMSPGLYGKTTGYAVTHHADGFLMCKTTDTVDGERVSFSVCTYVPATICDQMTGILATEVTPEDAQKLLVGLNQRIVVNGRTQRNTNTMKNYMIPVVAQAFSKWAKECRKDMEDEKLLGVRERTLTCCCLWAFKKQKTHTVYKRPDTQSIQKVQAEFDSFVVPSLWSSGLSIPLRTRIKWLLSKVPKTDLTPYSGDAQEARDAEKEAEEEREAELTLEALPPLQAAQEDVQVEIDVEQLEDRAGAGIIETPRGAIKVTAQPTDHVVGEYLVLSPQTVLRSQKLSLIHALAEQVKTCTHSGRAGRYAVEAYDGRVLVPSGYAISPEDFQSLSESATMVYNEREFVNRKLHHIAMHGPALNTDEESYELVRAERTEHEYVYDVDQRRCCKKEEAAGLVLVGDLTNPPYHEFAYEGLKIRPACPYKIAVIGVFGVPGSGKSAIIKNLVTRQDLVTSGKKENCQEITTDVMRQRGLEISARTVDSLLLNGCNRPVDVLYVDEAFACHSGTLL
NSP2 full ctr: full-length CHIKV NSP2 protease inhibition, selectivity | shares compounds with nsP2pro primary | Full-length CHIKV NSP2 protease enzymatic counterscreen | Potency, µM (titrated, usually from 50.7 µM), inactives show at the highest dose activity change, negative = inhibition, most hits filed as inhibitors | hit rate 39% among 410 | AID 1964101; note: nearly all actives have a fitted effect of over 65% in size
Furin counter: human furin inhibition, counterscreen for nsP2pro inhibitors. Recombinant human furin enzymatic counterscreen, fluorogenic substrate. hit rate 6% among 410. Potency, µM (highest dose often 50.6 µM), without a hit: at the top dose activity change, negative = inhibition, actives largely listed as inhibitors. shares compounds with nsP2pro primary. AID 1964102
NS23 peptide cs: nsP2pro inhibition on native NS2/3 peptide substrate | shares compounds with nsP2pro primary | Purified CHIKV nsP2 protease, endogenous NS2/3 peptide cleavage | Potency, µM (doses to about 51 µM), for the others: at the top dose activity change, negative = inhibition, hits mostly inhibitors | hit rate 34% among 410; note: nearly all actives have a fitted effect of over 55% in size
Papain counter: inhibits papain in a CHIKV nsP2 protease selectivity counterscreen | purified papain protease activity, enzymatic inhibition | AID 1964104 | Potency, µM (doses to about 51 µM), for the others: at the highest dose activity change, negative = inhibition, actives largely listed as inhibitors | shares compounds with nsP2pro primary | hit rate 5% among 410
nsP2pro conf qHTS: CHIKV nsP2 protease inhibition, confirmatory qHTS. hit rate 43% among 410. shares compounds with nsP2pro primary. Potency, µM (titrated, usually from 25.5 µM), for inactives: at the highest dose activity change, negative = inhibition, usual class: inhibitors. AID 1964105. CHIKV nsP2 protease enzymatic activity, qHTS; note: nearly all actives have a fitted effect of over 75% in size
HCV NS3 counter: selectivity counter-screen for CHIKV nsP2 protease inhibitors: HCV NS3/4A | Potency, µM (top dose mostly 50.9 µM), hits mostly inhibitors | shares compounds with nsP2pro primary | hit rate 20% among 410 | AID 1964106 | HCV NS3/4A protease biochemical counterscreen; note: nearly all actives have a fitted effect of over 55% in size
Active calls of the source: *; [ ] = remark or other dose. The sample as a whole holds a higher share of hits than the screen did. Calls come from the whole dose curve. % is set by controls: 0 for no effect and ±100 for the full control effect; potency is the fitted concentration of half-maximal effect.

`C[C@@H]1C(=O)OC2[C@H](O)[C@]34[C@H]5C[C@@H](C(C)(C)C)[C@]36[C@@H](OC(=O)[C@@H]6O)O[C@@]4(C(=O)O5)[C@]21O` (stereo partly specified) gave nsP2pro primary -11%.
For COc1ccc(O[C@@H]2O[C@H](CO)[C@H](O)[C@H](O)[C@H]2O)cc1 the results were nsP2pro primary 5%.
O=C(Cc1ccc(Cl)c(Cl)c1)Nc1ccc([S+](=O)([O-])Nc2nnc(-c3ccccn3)s2)cc1 was read as nsP2pro primary inactive.
Screening COc1ccc(-n2ncc3c2CC(C)(C)CC3NC(=O)c2cc(C)[nH]n2)cc1 (stereo unspecified) returned nsP2pro primary inactive.
`O=C(c1ccc(Cl)cc1)N(Cc1ccco1)Cc1ccco1` gave nsP2pro primary -9%.
CCCC(=O)OC[C@@H](OC(=O)CCC)[C@@H](OC(=O)CCC)[C@H](Cn1c2nc(=O)[nH]c(=O)c-2nc2cc(C)c(C)cc21)OC(=O)CCC was read as nsP2pro primary 0.7µM*, CHIKV nsP2 cell 25%, NSP2 full ctr 17%, Furin counter -12%, NS23 peptide cs 2%, Papain counter inconclusive, nsP2pro conf qHTS -4% and HCV NS3 counter inactive.
`NC(=O)C1CCN(c2ncc(-c3ccc4c(c3)OCO4)s2)CC1` gave nsP2pro primary -5%.
`COc1ccc(NCc2cc3cc4c(cc3n(CC(=O)Nc3ccc(C)cc3C)c2=O)OCO4)cc1` gave nsP2pro primary inconclusive and CHIKV nsP2 cell 4%.
Screening O=C(Nc1ccc(Cl)c(S(=O)(=O)N2CCOCC2)c1)c1ccccc1 returned nsP2pro primary -5%.
COC(=O)c1c(NC(=O)/C(C#N)=C/c2ccccc2)sc2c1C(C(=O)OC)CC2 (stereo unspecified) was read as nsP2pro primary 0%.
`Cc1ccc(N2CCC(CNc3nc(-c4ccccc4C(C)C)ncc3F)CC2)cn1` gave nsP2pro primary -4%.
CC1OC(O[C@@H]2[C@@H](O)[C@H](OC(=O)[C@]34CCC(C)(C)C[C@H]3C3=CCC5[C@@]6(C)CC[C@H](O[C@@H]7O[C@H](C(=O)O)[C@@H](O)[C@H](O[C@@H]8OC[C@@H](O)[C@H](O)[C@H]8O)[C@H]7O[C@@H]7O[C@H](CO)[C@H](O)[C@H](O)[C@H]7O)[C@@](C)(C=O)C6CC[C@@]5(C)[C@]3(C)C[C@H]4O)O[C@H](C)[C@@H]2OC2OC(C)C(OC3OCC(O)C(O)C3O)C(O)C2O)C(O)C(O)C1O (stereo partly specified) was read as nsP2pro primary 3%[5.1 µM].
C=C1C[C@]23C[C@@]1(O)CC[C@H]2[C@@]12C=C[C@H](O)[C@@](C)(C(=O)O1)[C@H]2[C@@H]3C(=O)O was read as nsP2pro primary -12%.
For COc1ccc(-c2ccc3nc(-c4ccc(C)c(F)c4)oc3c2)c(OC)c1OC the results were nsP2pro primary 0%.
`O=C(C1CCN(c2nc3ccccc3[nH]2)CC1)N1CCN(c2cccc(Cl)c2)CC1` gave nsP2pro primary 4%.
`CN(C)CCCCCCNC(=O)c1cccc(-c2cc(O)c3ncccc3c2)c1` gave nsP2pro primary inactive.
Screening COCCN1C(=O)CO[C@H]2CN(c3ncccn3)C[C@H]21 returned nsP2pro primary 7.9µM*, CHIKV nsP2 cell 7%[100 µM], NSP2 full ctr 33µM*, Furin counter inconclusive, NS23 peptide cs inconclusive, Papain counter 3%[100 µM], nsP2pro conf qHTS 16µM* and HCV NS3 counter inconclusive.
`COc1ccc(-c2ccc(NC(=O)c3cccs3)cn2)cc1` gave nsP2pro primary inconclusive, CHIKV nsP2 cell 0%, NSP2 full ctr inconclusive, Furin counter -4%, NS23 peptide cs -15%, Papain counter -4%, nsP2pro conf qHTS -6% and HCV NS3 counter inconclusive.
For O=C(Nc1ncc(Cc2ccc(C(F)(F)F)cc2)s1)c1ccc(-c2cccnc2)o1 the results were nsP2pro primary inactive.
Screening O=C(C(NS(=O)(=O)c1ccc2[nH]c(=O)ccc2c1)c1cccc(C(F)(F)F)c1)N(Cc1ccco1)Cc1cccs1 (stereo unspecified) returned nsP2pro primary 7.9µM*, CHIKV nsP2 cell 142%, NSP2 full ctr inconclusive, Furin counter -1%, NS23 peptide cs -22%, Papain counter -19%, nsP2pro conf qHTS -20% and HCV NS3 counter inactive.
`CN1CCN(c2nc(-c3ccc(C(=O)NC4(C(=O)NCC#N)CCCCC4)cc3)cs2)CC1` gave nsP2pro primary 1%.
`CCN1CCN(CC(O)COc2cccc(CNCc3cnn(CC)c3)c2)CC1` (stereo unspecified) gave nsP2pro primary inactive.
CC(=O)O[C@@H]1C[C@H](O)[C@@]23CO[C@H](O)[C@]1(C)C2C[C@@H](O)[C@]1(C)C3C(=O)[C@H](OC(C)=O)[C@@]2(C)[C@H](c3ccoc3)C[C@H]3O[C@]321 (stereo partly specified) was read as nsP2pro primary -2%[10 µM].
Screening Cc1ccccc1-n1nc(-c2c(-c3ccc(F)cc3)nn3c2NC[C@@H](CO)C3)ccc1=O returned nsP2pro primary 8%.
`CN(C)c1ccc(C2N=C(Nc3nc4ccccc4o3)NC3=C2C(=O)CCC3)cc1` (stereo unspecified) gave nsP2pro primary 4%.
Cc1ccc(OCCn2c(CCNC(=O)/C=C/c3cccc(Br)c3)nc3ccccc32)cc1 was read as nsP2pro primary -18%.
Screening Cc1ccc(-c2cc(C(=O)Nc3cccc(S(N)(=O)=O)c3)c3ccccc3n2)cc1C returned nsP2pro primary 3%.
CCCS(=O)(=O)Nc1ccc(=O)n2c1[C@@H]1C[C@@H](CN(C(=O)c3ccc(OC)cc3)C1)C2 was read as nsP2pro primary -9%.
`N[C@@H](Cc1ccccc1)C(=O)Nc1ccc(Cl)cc1C(=O)c1ccc[nH]1` gave nsP2pro primary 1%.
Screening Cc1cc(N[S+](=O)([O-])c2ccc(NC(=O)Cc3ccc4c(c3)OCCO4)cc2)no1 returned nsP2pro primary inactive.
CC(C)(CC(=O)O)CC(=O)N1Cc2[nH]cnc2C[C@H]1C(=O)NC1CCCCC1 was read as nsP2pro primary -8%[39.2 µM].
Screening O=C(Nc1ccc2nc(SCC(=O)N3CCc4ccccc43)sc2c1)c1cccc(Cl)c1 returned nsP2pro primary -16%.
For C[C@H]1CCC[C@H](O)CCC/C=C/c2cc(O)cc(O)c2C(=O)O1 the results were nsP2pro primary 3%.
For CC(=O)Nc1ccc(CC(=O)O)cc1 the results were nsP2pro primary 2%.
For CCCCC(=O)O the results were nsP2pro primary -4%.
